Laboratory results from ChEMBL document CHEMBL3988442, “University of Dundee, Small-Polar-MMV Screening Library” (2021).

Molecular target: AMP-activated protein kinase, AMPK (Homo sapiens) (UniProt P54646+O43741+P54619+Q9UGJ0+Q9Y478+Q13131+Q9UGI9)
Experiment: AMP-dependent Kinase enzyme assay. An in vitro enzyme assay that detects ADP turnover that is directly proportional to AMPK activity. This uses naive AMPK that is activated during the assay with MK-8722
Type: functional
Set-up: scale not given: direction of the effect not stated beside the values
Settings: 30 µM

| SMILES | Percent Effect [%] |
| --- | --- |
| COc1ccc(CC(C)Nc2cccc(SC)c2)cc1 (stereo not given) | -5.64 |
| Cc1cccc(COc2ccc(C(C)N)cc2)c1 (stereo not given) | -5.16 |
| O=C(NCc1cccnc1N1CCCC(O)C1)c1ccc2[nH]nnc2c1 (stereo not given) | -3.08 |
| FC(F)(F)c1ccnc(N2CCC(c3nccn3CC3CC3)CC2)n1 | 19.6 |
| CN(C)c1nc2c(c(=O)[nH]1)Cc1ccccc1OC2 | 2.09 |
| N#Cc1c(N)nc2c(c1C1CCOC1)CCc1cc(O)ccc1-2 (stereo not given) | 32 |
| CC(OCC1CC1)C(=O)NCCC(=O)Nc1ccccn1 (stereo not given) | 12.4 |
| Cc1cc(N(C)CC2COc3ccccc3O2)nc(C)n1 (stereo not given) | 1.48 |
| COc1cccc(CN(C)Cc2[nH]c3ccccc3c2C)c1O | -44.5 |
| COc1ccc(C(=O)N2C[C@@H](O)[C@H](NCc3cnc(C)cn3)C2)cc1 | -12.3 |
| COCCN1CCC(NC(=O)C/C=C/c2ccc(C(C)C)cc2)CC1 | -8.07 |
| COc1cccc(C)c1C(=O)N1CCc2ncnc(NCCO)c2CC1 | -1.45 |
| CCC(NC(=O)c1cnc(N(C)C)nc1C)c1ccc(S(C)(=O)=O)cc1 (stereo not given) | -4.95 |
| Cc1cc(C)n(CCCN(C)c2cc(N(C)C)ncn2)n1 | 0.376 |
| O=C(NCCc1cccnc1)c1ccc2nccn2c1 | 0.0619 |
| Cc1cc(-c2ccnn2C)nc(C2CCN(S(C)(=O)=O)CC2)n1 | 9.22 |
| O=C(c1c(F)cccc1F)N1CCC[C@@H]1Cn1c(=O)oc2ccccc21 | 23.1 |
| Cc1ccc(CN2CCS(=O)(=O)C(C)(C)C2)cc1C | -0.279 |
| NC(=O)c1cn[nH]c1NC(=O)c1ccc2c(c1)OCO2 | 5.07 |
| CCOc1ccccc1C(C(=O)O)N(C)Cc1nnc(C)o1 (stereo not given) | 4.89 |
